The list is not random: actives were taken first. Their share in the collection is about 7.3%.
HEK cytotox = cytotoxic compounds in HEK 293 cells | HEK 293 viability, ATP luminescence (CellTiter-Glo), 48-72 h | Potency, µM (titrated, usually from 115 µM), for inactives: top-dose activity change, negative = cytotoxicity, most hits filed as inhibitors | 94,000 tested, 6.6% active; note: potency is the fitted concentration of half-maximal effect; nearly all actives have a fitted effect of over 60% in size
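qHTS cytotoxicity; HEK 293, 250 cells/well; compound pinned; 48 or 72 hr, 37 degree Celsius, 5% CO2, 95% humidity; CellTiter-Glo, 10 min RT; luminescence (ATP).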
SNCA expr inhib = inhibitors of alpha-synuclein (SNCA) gene expression; HEK-293 SNCA-luciferase knock-in, luminescence, 24 h; Potency, µM (series often up to 57.2 µM), inactives show at the highest dose activity change, negative = inhibition, most hits filed as inhibitors; 140,000 tested, 0.17% active;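 note: potency is the fitted concentration of half-maximal effect; plate controls were DMSO cells for no effect and cell-free wells for full effect; nearly all actives have a fitted effect of over 45% in size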
Luciferase inh = Photinus pyralis luciferase inhibition | purified P. pyralis luciferase, luminescence, biochemical | Potency, µM (highest dose often 115 µM), most hits filed as inhibitors | 76,000 tested, 2.5% active; note: potency is the fitted concentration of half-maximal effect; nearly all actives have a fitted effect of over 65% in size
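Inhibitors were tested against purified firefly luciferase in a biochemical, low-substrate format (both substrates at 10uM) and luminescence measured with a CCD imager.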
IP6K1 inh = IP6K1 kinase inhibition | 140,000 tested, 0.81% active | activity change, % (series mostly up to about 58 µM) | AID 1645851 | IP6K1 kinase, ADP-Glo luminescence, 2 h; stronger effect = lower value; in the data active = activity change below about -25%
Target sequence (Q92551 whole entry, looked up): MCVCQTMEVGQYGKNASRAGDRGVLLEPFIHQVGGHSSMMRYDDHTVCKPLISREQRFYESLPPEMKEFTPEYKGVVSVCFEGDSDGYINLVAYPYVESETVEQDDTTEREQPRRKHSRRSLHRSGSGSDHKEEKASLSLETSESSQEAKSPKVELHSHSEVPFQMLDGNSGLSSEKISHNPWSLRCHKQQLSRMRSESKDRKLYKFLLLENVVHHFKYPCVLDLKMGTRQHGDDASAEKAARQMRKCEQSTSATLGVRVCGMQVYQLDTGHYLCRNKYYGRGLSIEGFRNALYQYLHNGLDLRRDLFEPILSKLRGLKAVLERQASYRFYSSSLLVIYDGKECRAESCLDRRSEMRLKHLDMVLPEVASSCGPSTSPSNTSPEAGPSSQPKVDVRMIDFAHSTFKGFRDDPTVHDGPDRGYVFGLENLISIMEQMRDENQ
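ADP-Glo luminescence measures ADP made by human IP6K1 during a 2 h RT reaction with ATP/IP6 (mix at 1.3 mM/130 uM); top library doses 57.5 and 19.1 uM final.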
3T3 cytotox = kills NIH 3T3 cells; NIH 3T3 viability, CellTiter-Glo ATP luminescence, 48-72 h; Potency, µM (highest dose often 96.7 µM), without a hit: at the highest dose activity change, negative = cytotoxicity, actives largely listed as inhibitors; 94,000 tested, 4.3% active; note: potency is the fitted concentration of half-maximal effect; nearly all actives have a fitted effect of over 55% in size
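Cytotoxicity is measured as loss of cellular ATP: NIH 3T3 cells (400/well) are exposed to compound for 48 or 72 hr at 37 °C, then CellTiter-Glo luminescence is imaged after 10 min at room temperature.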
HEK293 viab = cell viability loss counter-screen. HEK-293-SNCA-luc viability, GF-AFC fluorescence, 24 h. AID 1671193. 150,000 tested, 0.12% active. Potency, µM (series often up to 57.1 µM), for the others: top-dose activity change, negative = cytotoxicity, usual class: cytotoxic;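 note: potency is the fitted concentration of half-maximal effect; 0% = DMSO-treated cells and -100% = medium-only wells without cells; nearly all actives have a fitted effect of over 30% in size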
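Cytotoxicity counterscreen: after 24 h compound treatment of genome-edited SNCA-luciferase HEK-293 cells, live-cell protease substrate GF-AFC read by fluorescence after 30 min; activity scaled between DMSO (0%) and medium-only (-100%), curves Hill-fitted.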
Starred values were filed as active, the others as inactive; i = inactive; ? = inconclusive; nt = no result given; ! = a repeat was not active; [ ] = dose if it differs, or a comment. Unless noted, calls come from the whole dose curve; as a rule, active = well fitted curve in the direction sought with a large enough effect; inconclusive = small, poorly fitted or top-dose-only effect, or another doubt; inactive = no such curve, though single readings can be large; an effect the other way counts as inactive or inconclusive. Unless noted, % is set by controls: 0 for no effect and ±100 for the full control effect.

SMILES	HEK cytotox	SNCA expr inhib	Luciferase inh	IP6K1 inh	3T3 cytotox	HEK293 viab
CCCc1ccc2oc(C(=O)N(C)Cc3snnc3C)c(C)c2c1	40µM*	14%	?	-6	?	-10%
O=C(NCc1cccs1)c1ccc2nnc(-c3ccc(OC(F)(F)F)cc3)n2c1	?	-12%	nt	-3	?	-5%
Cc1ncccc1Oc1ncnc(N2CCCCC(N)C2)c1C (centres undefined)	1%	0%	i	4	-13%	3%
Cc1ccc(C(=O)NC2CCN(c3cc(-c4ccccc4)[nH]n3)CC2)cc1F	?	1%	i	4	35µM*	3%
COc1ccc(C2Cn3cnc(C(=O)N4CCC(C(=O)Nc5ccc(C)c(F)c5)CC4)c3CO2)cc1 (centres undefined)	-13%	37%	?	-3	-10%	14%
Cc1ccc(O[C@H]2CCOC[C@H]2NC(=O)C2CCS(=O)(=O)CC2)cn1	-3%	-2%	i	0	-17%	-3%
CCOC(=O)c1ccc(NC(=O)c2cc(=O)c3cc(CC)ccc3o2)cc1	nt	49%	nt	-12	nt	-2%
CC(Cc1ccncc1)Nc1nccc(-c2cnn(-c3ccccc3)c2)n1 (centres undefined)	40µM*	2%	?	0	?	-16%
Cc1ccc2c(n1)O[C@@H](COCc1ccccc1)CN(Cc1cccs1)C2=O	32µM*	-18%[25.6 µM]	nt	0	25µM*	-14%[23.9 µM]
CC(C)C[C@@H]1N[C@H](C(=O)NCC2CC2)Cc2cn(Cc3ccccn3)c3cccc1c23	45µM*	?	i	2	40µM*	?
Cc1cccc(NC(=O)CN2C(=O)C(c3ccccc3)=NC23CCCC3)c1C	?	16µM*	i	11	?	-17%[12.5 µM]
COCc1cc(=O)n(CC(=O)Nc2cccc(C(C)=O)c2)c(N2CCOCC2)n1	0%	-21%	i	37	-8%	-4%
O=C(N1CCN(S(=O)(=O)c2cccs2)CC1)N1CC2CC(C1)[C@H]1CCCC(=O)N1C2 (some centres undefined)	10%	33%	i	3	-9%	12%
CCCNC(=O)N[C@@H]1CCC[C@@H](C(=O)NCCOC)CC(=O)N(C)C1	-11%[172 µM]	-14%[87.6 µM]	i	3	-13%[138 µM]	-4%[87.6 µM]
Cc1cc(C(=O)N(CCC(=O)NCCC(C)C)CCC(C)C)c(C)o1	32µM*	1%	i	-6	?	-8%
CC(C)(C)C(=O)Nc1nc2c(s1)C[C@@H]1[C@](C)(CO)[C@H](O)CC[C@@]1(C)[C@@H]2CC(=O)NC1CCCC1	-21%	?	i	-1	-26%	3%
COCc1ccc2c(c1)c(OC(C)(C)C(=O)NC1CCC(O)CC1)nn2Cc1ccccc1 (centres undefined)	-31%	-2%	i	9	40µM*	3%
C=C(C)C1CCC2(C(=O)OC3OC(COC4OC(CO)C(O)C(O)C4O)C(OC4OC(C)C(O)C(O)C4O)C(O)C3O)CCC3(C(=O)O)C(CCC4C5(C)CCC(=O)C(C)(C)C5CCC43C)C12 (centres undefined)	nt	nt	nt	13	nt	-1%[12.5 µM]
COc1ccc(CC(=O)N2CCC(Cc3nc(-c4ccccc4)no3)CC2)cc1	14µM*	-20%	i	-17	11µM*	?
CC1=C[C@@H](CNCCN(C)C)[C@H](C(C)C)C[C@H]1Cc1nnc(-c2ccc(C)cc2)o1	35µM*	-18%[87.6 µM]	i	-13	35µM*	-29%[87.6 µM]
O=C(CN1CCN(C(=O)c2cc3c(s2)CN(C2CCCC2)C3)CC1)N1CCCC1	-6%	?	i	17	?	-7%
CN1CCC(N2CC[C@H](c3nc4ccccc4[nH]3)C2)CC1	-14%[230 µM]	30%[87.6 µM]	71µM*	0	-22%[230 µM]	3%[87.6 µM]
CC(=O)NC1(C)CCCN(Cc2cccc(-c3ccc4c(ccn4C)c3)c2)C1 (centres undefined)	56µM*	-5%[87.6 µM]	?	-4	79µM*	?
Cc1cn2nc(C(=O)NCc3ccccn3)cc2c(=O)[nH]1	-6%	26%	i	-11	-16%	3%
O=C(NCc1cccc(C(F)(F)F)c1)c1ccc2nnc(C3CCCC3)n2c1	45µM*	25%	nt	-4	?	-3%
SMILES	HEK cytotox	SNCA expr inhib	Luciferase inh	IP6K1 inh	3T3 cytotox	HEK293 viab
Cc1ccc(-n2nc(C)c([C@@H]3C=C[C@@H](NC(=O)c4cccs4)C3)c2C)cc1Cl	?	11%[87.6 µM]	25µM*	-2	?	?
NC(=O)c1cccc(-c2cc3c(cn2)CN(Cc2ccncc2)CCN3)c1	-17%[172 µM]	7%[87.6 µM]	?	12	?	6%[87.6 µM]
O=C(Cc1ccc(N(Cc2ccc(F)cc2)C(=O)c2ccco2)cc1)Nc1ccc(F)cc1	?	-9%	i	10	32µM*	-12%
O=C(Oc1ccccc1)N1CCC(Oc2cnc3c(ccn3-c3cncnc3)c2)CC1	56µM*	4%[87.6 µM]	i	5	?	0%[87.6 µM]
COc1ccc(F)cc1Nc1cnc2ccc(N(C)Cc3cccnc3)nn12	35µM*	?	i	-21	?	?
CN1CCN(C(=O)c2cc(-c3ccccc3C(F)(F)F)nc3c2cnn3C)CC1	3%	nt	nt	14	-16%	nt
CC1=C[C@@H](CNCc2ccccn2)[C@H](C(C)C)C[C@H]1Cc1nnc(-c2ccccc2)o1	79µM*	?	i	-5	?	?
CSc1ccc2cc(CN3CC[C@@H](O)C3)c(-c3ccc(Cl)cc3)nc2c1	?	-12%	i	7	?	0%
CC(=O)NC1(C)CCCN(Cc2cccc(Nc3ccccc3)c2)C1 (centres undefined)	?	10%[87.6 µM]	i	13	?	5%[87.6 µM]
Cc1cccc(-n2nc(C)c(CCC(=O)N3CCOCC3)c2Oc2ccccc2C)c1	?	-40%	i	-8	?	?
COCCNC(=O)C1(C)CCc2cnc(Nc3ccccc3)nc21 (centres undefined)	?	-33%[87.6 µM]	i	-4	79µM*	-14%[87.6 µM]
COCCCNC(=O)c1cnc2c(c1)N(C(=O)Cc1ccc(C(C)C)cc1)CCC2	71µM*	-20%[87.6 µM]	i	1	-24%[138 µM]	-5%[87.6 µM]
CCn1nccc1C(=O)N1CCCCCCNC(=O)[C@@H]2C[C@@H](c3nc(Cc4ccccc4)no3)C[C@@H]21	?	-12%	i	9	-18%	7%
c1csc(-c2nc3ccncc3[nH]2)c1	?	10%[87.6 µM]	?	-3	100µM*!	6%[87.6 µM]
CC(C)C[C@@H]1N[C@H](C(=O)NC2CC2)Cc2cn(Cc3nccn3C)c3cccc1c23	?	?	i	2	?	?
CN1C(=O)CCC2(CNC(=O)C3(S(=O)(=O)c4ccc(Cl)cc4)CC3)CCC=C12 (centres undefined)	-12%	-7%	?	13	-16%	9%
C=CCN1CCN(Cc2cccc(OCC(O)CN(C)C3CCCCC3)c2)CC1 (centres undefined)	?	-3%	i	2	-21%	-13%
CC(C)N1C[C@H](O)C[C@H]1c1nnc2n1CCN(C(=O)c1nccc3ccccc13)CC2	-13%	-3%	i	-3	-19%	9%
